Source: PubChem BioAssay
LDHA block: qHTS assay for inhibitors of human lactate dehydrogenase; L-lactate dehydrogenase A chain (Homo sapiens), P00338; purified LDHA, NADH/diaphorase-resazurin fluorescence; active compounds read low; activity change, % (values are at about 110 or 230 µM); 480,000 compounds, 0.15% hits; AID 1347041, 2019; in the data active = activity change below about -30%; inconclusive = mostly about -25% to -30%;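 also: plate controls were DMSO wells for no effect and wells without enzyme for full effect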
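LDH5 2 nM; NADH 0.06 mM, pyruvate 0.2 mM; 200 mM Tris pH 7.4, EDTA, Tween-20; 5 min RT. Detection: diaphorase 0.133 mg/mL + resazurin 37 µM, fluorescence ex540/em590 at 0 and 20 min; normalized to enzyme-free and DMSO wells.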
ASM inhibitor: Inhibitors of Secretory Acid Sphingomyelinase (S-ASM): qHTS. 340,000 compounds, 0.006% hits. Sphingomyelin phosphodiesterase (Homo sapiens), P17405. placental ASM, HMU-PC fluorogenic substrate, 60 min. Potency, µM (top dose mostly 57.5 µM), for inactives: at the top dose activity change, negative = inhibition, most hits filed as inhibitors; also: potency is read from the fitted curve at half-maximal effect
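Human placenta-derived ASM enzyme was preincubated with compound for 10 minutes at room temperature, then given fluorogenic substrate HMU-PC0 (9 uM final) for 60 minutes at 37 °C; a pH 10 stop preceded fluorescence reading at Ex 386/Em 447 nm.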
RGS4 inhibitor: Inhibitors of Regulator of G Protein Signaling (RGS) 4: qHTS | Regulator of G-protein signaling 4 (Homo sapiens), P49798 | Transcreener GDP fluorescence polarization, RGS4-accelerated GTP hydrolysis | Potency, µM (series often up to 114 µM), for inactives: at the highest dose activity change, negative = inhibition, usual class: inhibitors | 390,000 compounds, 0.039% hits | AID 504845, 2011; also: potency is read from the fitted curve at half-maximal effect; % is scaled to controls: 0 for no effect and ±100 for the full control effect; nearly all actives have a fitted effect of over 75% in size
Target sequence (P49798 whole entry, looked up): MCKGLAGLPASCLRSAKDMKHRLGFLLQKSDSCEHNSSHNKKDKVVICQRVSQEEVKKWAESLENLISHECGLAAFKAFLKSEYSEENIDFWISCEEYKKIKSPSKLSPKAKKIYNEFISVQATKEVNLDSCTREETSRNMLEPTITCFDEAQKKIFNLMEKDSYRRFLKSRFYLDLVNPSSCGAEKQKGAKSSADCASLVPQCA
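MLSMR compounds (23 nl, pin-transferred) preincubated 10 min at room temperature with a 500nM (2x) first reagent, then RGS4 at 900nM (2x) plus Transcreener GDP mix added; fluorescence polarization (620/688 nm) read before and after 90 min at 30 °C.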
IDH1 R132H inh: qHTS for Inhibitors of mutant isocitrate dehydrogenase 1 (IDH1): qHTS; Isocitrate dehydrogenase [NADP] cytoplasmic (Homo sapiens), O75874; IDH1-R132H enzyme, NADPH consumption, diaphorase/resazurin fluorescence; Potency, µM (titrated, usually from 76.6 µM), for inactives: at the highest dose activity change, negative = inhibition, most hits filed as inhibitors; 390,000 compounds, 0.093% hits; also: potency is read from the fitted curve at half-maximal effect; % is scaled to controls: 0 for no effect and ±100 for the full control effect; nearly all actives have a fitted effect of over 65% in size
Target sequence (O75874 whole entry R132H, stated change not applied): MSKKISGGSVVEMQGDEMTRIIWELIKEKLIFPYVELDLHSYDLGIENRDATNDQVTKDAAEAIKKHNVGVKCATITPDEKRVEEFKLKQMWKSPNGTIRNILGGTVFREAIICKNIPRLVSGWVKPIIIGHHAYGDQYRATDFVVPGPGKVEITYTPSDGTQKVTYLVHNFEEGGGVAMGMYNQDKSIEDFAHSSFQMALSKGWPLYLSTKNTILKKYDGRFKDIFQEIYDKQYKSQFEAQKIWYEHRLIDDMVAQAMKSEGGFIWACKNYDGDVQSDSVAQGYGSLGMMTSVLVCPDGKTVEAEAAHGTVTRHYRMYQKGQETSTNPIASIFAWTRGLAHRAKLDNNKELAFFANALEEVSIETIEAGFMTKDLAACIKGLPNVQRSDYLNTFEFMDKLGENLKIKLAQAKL
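IDH1-R132H (0.5 ug/mL) preincubated 30 min with compound, then NADPH (0.016 mM) and alpha-KG (2 mM) added; 80 min at RT, pH 7.5. Remaining NADPH coupled via diaphorase/resazurin to fluorescence (540/590 nm); concentration-response curves normalized to no-enzyme control.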
Mito fusion yeast: qHTS Assay for Small Molecule Inhibitors of Mitochondrial Division or Activators of Mitochondrial Fusion | S. cerevisiae fusion-defective mutant growth rescue, CellTiterGlo 48 h | Potency, µM (titrated, usually from 46.1 µM), inactives show at the highest dose growth rescue (activation), most hits filed as activators | 320,000 compounds, 0.23% hits; also: potency is read from the fitted curve at half-maximal effect; % of control where 0% means no effect; nearly all actives have a fitted effect of over 45% in size
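Read-out: ATP-based luminescence (CellTiterGlo, 10 min ambient) reporting growth of fusion-defective ts yeast after 48 hours at 37C on glycerol/ethanol YPEG medium in the presence of compound.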
ClpP mod: qHTS Assay for Activators of ClpP. ATP-dependent Clp protease proteolytic subunit (Bacillus subtilis (strain 168)), P80244. purified B. subtilis ClpP, FRET peptide cleavage, 20 min. 340,000 compounds, 1.9% hits. Potency, µM (top dose mostly 57.5 µM), inactives show at the top dose activity change, negative = active; active = well fitted falling curve with a large enough effect; inconclusive = small, poorly fitted or top-dose-only effect; inactive = no such curve, though single readings can be large or run the other way; also: potency is read from the fitted curve at half-maximal effect; the source files actives as falling curves though it sought activators and does not explain the sign; nearly all actives have a fitted effect of over 65% in size
Target sequence (P80244 whole entry, looked up): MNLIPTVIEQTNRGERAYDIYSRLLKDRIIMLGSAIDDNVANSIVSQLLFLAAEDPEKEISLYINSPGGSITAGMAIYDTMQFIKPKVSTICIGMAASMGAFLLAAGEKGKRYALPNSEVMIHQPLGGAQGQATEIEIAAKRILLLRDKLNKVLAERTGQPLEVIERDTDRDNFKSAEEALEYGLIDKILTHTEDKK
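Buffer: 100 mM Tris/HCl pH8, 100 mM KCl, 0.05% low protease BSA, 2.5% glycerol, 0.01% Tween-20. ClpP 10 microg/mL final; 20 min RT; delta FRET normalized to ADEP and DMSO controls.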
ClpP inh valid: qHTS Assay for Activators of ClpP: Hit Validation of Inhibitors | shares compounds with ClpP mod | purified B. subtilis ClpP, FRET-FV substrate cleavage, 20 min | Potency, µM (doses to about 57.5 µM), without a hit: top-dose activity change, negative = inhibition, hits mostly inhibitors | 470 compounds, 40% hits; also: potency is read from the fitted curve at half-maximal effect; % is scaled to controls: 0 for no effect and ±100 for the full control effect; nearly all actives have a fitted effect of over 70% in size
Starred values were filed as active, the others as inactive; i = inactive; ? = inconclusive; nt = no result given; [ ] = another dose, or the depositor's remark. Many of the other results were omitted from the sample, so hits are more common in it than they were. Unless noted, calls follow the shape of the dose curve; as a rule, active = well fitted curve in the direction sought with a large enough effect; inconclusive = small, poorly fitted or top-dose-only effect, or another doubt; inactive = no such curve, though single readings can be large; an effect the other way counts as inactive or inconclusive.

SMILES | LDHA block | ASM inhibitor | RGS4 inhibitor | IDH1 R132H inh | Mito fusion yeast | ClpP mod | ClpP inh valid
O=C(OCC#CCSc1nnc(-c2cccc3ccccc23)o1)c1ccc(Br)cc1 | 1 | -7% | -7% | nt | -12% | nt | nt
Cc1ccc(C)c(NC(=O)C(OC(=O)c2cnc(C)cn2)c2ccccc2)c1 (stereo not drawn) | -3 | 1% | -18% | 6% | 3% | 92% | 0%
COc1ccc2oc(-c3ccccc3)c(C(=O)O)c2c1 | -6 | 20% | 31% | 9% | ? | 4% | nt
Cc1ccc(-n2c(-c3ccco3)nc3nc4ccccc4nc32)cc1F | 0 | 113% | -25% | 2% | -5% | 2.8µM* | ?
CCCC(=O)Nc1ccc2oc(-c3ccc(OC)c(Br)c3)nc2c1 | -7 | 1% | 17% | -2% | -2% | 8.9µM* | 24µM*
CCc1ccc(-c2nc(SC(C(=O)N3CCCC3)c3ccccc3)n[nH]2)cc1 (stereo not drawn) | 3 | nt | nt | nt | nt | nt | nt
CCOC(=O)CC1(C)NC(=O)c2c(C)sc(C(=O)OCC)c2N1 (stereo not drawn) | 0 | 44% | -16% | 4% | 0% | ? | nt
Fc1ccc(Br)cc1C1C=C(c2ccc(Br)cc2)Nc2ncnn21 (stereo not drawn) | -6 | 131% | -26% | 9% | 5% | -22% | nt
Cc1ccc(-n2cnc3c(sc4nccc(N(C)C)c43)c2=O)cc1 | -3 | 13% | -23% | 3% | 0% | -20% | nt
COCCN1Cc2cc3cc(C)ccc3nc2SC1=Nc1cccc(OC)c1 | -1 | -2% | -27% | 6% | -3% | -4% | nt
CCOC(=O)C1=C(C)OC(n2cccc2)=C(C#N)C1c1ccc(OC)c(OC)c1OC (stereo not drawn) | 3 | nt | nt | nt | nt | nt | nt
O=C(NCc1ccccc1)C(c1cc2ccccc2o1)n1c(=O)c(-c2cc3ccccc3[nH]2)nc2ccccc21 (stereo not drawn) | 1 | nt | nt | nt | nt | 38% | -4%
COc1cccc(CNC(=O)c2cccc(Oc3ccccc3)c2)c1 | 1 | nt | nt | nt | nt | nt | nt
CCOc1ccc(C(=O)Nc2ccc(N3CCN(C(=O)c4ccco4)CC3)cc2)cc1Br | 0 | -2% | -12% | 2% | nt | 43% | nt
O/N=C1\CCCc2c1nc(-c1ccco1)n2O | 15 | nt | nt | nt | nt | nt | nt
Cc1ccc(Cl)cc1N1CCN(C(=O)CSc2cc(=O)n(C)c3ccccc23)CC1 | -12 | nt | 15% | 11% | nt | -27% | nt
CCCc1cc(=O)n2[nH]c(-c3ccc(Cl)cc3)cc2n1 | -7 | 0% | -5% | -2% | 2% | -5% | nt
COc1ccc(NC(=O)Cn2c(=O)c3cccn3c3ccccc32)cc1 | -3 | nt | ? | -13% | nt | 51% | -18%
CSc1ccc(S(=O)(=O)N2CCC(C(=O)NCCCn3ccnc3)CC2)cc1 | 5 | -1% | -34% | 7% | -1% | 2% | nt
CCCc1c2ccccc2nc2ccccc12 | -6 | 272% | -31% | 9% | 0% | 7.1µM* | 19µM*
O=C(Nc1ccc(O)cc1)c1csc(NC2CC2)n1 | -1 | nt | nt | nt | nt | nt | nt
O=C(c1cccc(S(=O)(=O)N2CCOCC2)c1)N(Cc1nnc(-c2ccccc2Cl)o1)C1CC1 | -10 | -1% | 6% | -1% | -3% | nt | nt
O=C(O)/C=C/C(=O)NCc1ccccc1 | -2 | 0% | -16% | 5% | 3% | -7% | nt
COc1ccc(Br)cc1CNC(=O)c1cnc2sc(N3CCCCCC3)nn2c1=O | -13 | nt | 9% | -15% | nt | 8.9µM* | 0%
c1ccc2nc(-c3nc4ccccc4o3)ccc2c1 | -4 | -2% | 10% | 2% | -5% | 8.9µM* | 22µM*
SMILES | LDHA block | ASM inhibitor | RGS4 inhibitor | IDH1 R132H inh | Mito fusion yeast | ClpP mod | ClpP inh valid
COc1ccc(NC(=O)CCC(=O)Nc2ccc3nc(N4CCOCC4)cc(C)c3c2)c(OC)c1 | 0 | 398% | 9% | -8% | 0% | nt | nt
CC(NC(=O)CSc1nnc(COc2ccc(Cl)cc2)n1C)c1ccc(F)cc1 (stereo not drawn) | -1 | nt | nt | nt | nt | nt | nt
CCOc1ccc2oc(=O)c(-c3ccc(OC)cc3)c(C)c2c1 | 3 | nt | nt | nt | nt | nt | nt
CC(C)CCNc1ncnc2c1nnn2Cc1ccccc1Cl | -6 | 1% | 11% | 3% | -9% | 10µM* | -2%
NNC(=O)CCSCc1ccc(Cl)cc1 | 0 | nt | nt | nt | nt | nt | nt
CCOC(=O)c1cc(Cl)c2c(ccc3ccccc32)n1 | -7 | nt | nt | 1% | nt | -12% | nt
Cc1cc(NC(=O)c2ccc(F)cc2)cc(-c2nc3ccccc3o2)c1O | 14 | nt | nt | nt | nt | nt | nt
CCN(CC)CCCNC(=O)c1cn(CCOC)c(=O)c2c1c1ccccc1n2C | 0 | 12% | -2% | 5% | 0% | 10µM* | 22µM*
Cc1cc(C)c2c(c1)C(O)(CC(=O)c1ccco1)C(=O)N2 (stereo not drawn) | 5 | nt | nt | nt | nt | nt | nt
COc1ccc(N2CCN(CCCNC(=O)Cn3c(-c4cccs4)cc4ccccc43)CC2)cc1 | 1 | nt | -10% | -7% | nt | 4% | nt
O=C(NC1CCCCC1)c1ccc2c(c1)sc1nc(-c3ccc(F)cc3)cn12 | -12 | nt | -8% | -23% | nt | 10µM* | -8%
Cc1ccc(-c2nnc(-c3ccccc3S(=O)(=O)Cc3ccc(Cl)cc3)o2)cc1 | 2 | 0% | -17% | 7% | -3% | 65% | 14µM*
Fc1ccc2nc(Nc3nc4c(F)cc(F)cc4s3)sc2c1 | -1 | 31% | 10% | 4% | 3% | 8.9µM* | ?
CC(Nc1nc(N2CCN(S(C)(=O)=O)CC2)nc2ccccc12)c1ccccc1 (stereo not drawn) | 3 | 12% | 3% | 0% | -3% | 4µM* | 24µM*
Cc1nc2oc3c(NCC4CCCO4)ncnc3c2c2c1COC(C)(C)C2 (stereo not drawn) | 0 | 1% | -16% | -4% | 4% | -3% | nt
N#CCC(=O)Nc1ccc(C(=O)OCc2ccc(Br)cc2F)cc1 | 20 | nt | nt | nt | nt | nt | nt
COc1ccc(-c2cc3nc(-c4ccccc4)cc(N4CCC5(CC4)OCCO5)n3n2)cc1 | -5 | i | -2% | -4% | 23% | 7.1µM* | 4.9µM*
CC(=O)N(CCCNC(=O)c1cc(F)cc2nc(C)c(C)nc12)C(C)C | -2 | nt | nt | nt | nt | nt | nt
